Common to all, as to test: NCI-60 one-dose screen, 48 h (100 = growth as untreated, 0 = no growth, -100 = all killed)
For one assay, the system named is UACC-62 melanoma. The conditions noted are these: 10 µM unless noted.
For the next assay, the system named is TK-10 renal. The conditions noted are these: 10 µM unless noted.
The next assay has as its system MCF7 breast. The conditions noted are these: 10 µM unless noted.
For a further assay, the system named is HL-60(TB) leukemia. The conditions noted are these: 10 µM unless noted.
The subject of a further assay is HOP-62 NSCLC. The conditions noted are these: 10 µM unless noted.
A further assay concerns NCI-H460 lung. The conditions noted are these: 10 µM unless noted.
The next assay relates to HOP-92 NSCLC. Particulars: 10 µM unless noted.
For the next assay, the system named is A549/ATCC NSCLC. Particulars: 10 µM unless noted.
A further assay concerns 786-0 renal. The conditions noted are these: 10 µM unless noted.
Another assay deals with COLO 205 colon. The conditions noted are these: 10 µM.
The subject of a further assay is DU-145 prostate. Particulars: 10 µM unless noted.
The next assay has as its system K-562 leukemia. The conditions noted are these: 10 µM unless noted.
For another assay, the system named is MDA-MB-231 breast. The conditions noted are these: 10 µM unless noted.
A further assay has as its system RXF 393 renal. The conditions noted are these: 10 µM unless noted.
The subject of a further assay is SF-268 CNS. Particulars: 10 µM unless noted.
The next assay concerns SF-295 CNS. The conditions noted are these: 10 µM unless noted.
Another assay concerns SF-539 CNS. The conditions noted are these: 10 µM unless noted.
In a further assay the test system is UACC-257 melanoma. Particulars: 10 µM unless noted.
In a further assay the test system is M14 melanoma. Particulars: 10 µM unless noted.
The test system of a further assay is HCT-15 colon. Particulars: 10 µM.
In a further assay the test system is HT29 colon. Particulars: 10 µM unless noted.
In another assay the test system is SNB-75 CNS. Particulars: 10 µM unless noted.
A further assay relates to SNB-19 CNS. Particulars: 10 µM unless noted.
Another assay deals with U251 CNS. The conditions noted are these: 10 µM unless noted.
For another assay, the system named is PC-3 prostate. The conditions noted are these: 10 µM unless noted.
For a further assay, the system named is LOX IMVI melanoma. The conditions noted are these: 10 µM unless noted.
Another assay relates to SK-MEL-28 melanoma. The conditions noted are these: 10 µM unless noted.
A further assay deals with SK-MEL-2 melanoma. The conditions noted are these: 10 µM unless noted.
The next assay has as its system EKVX NSCLC. The conditions noted are these: 10 µM unless noted.
In a further assay the test system is SN12C renal. Particulars: 10 µM unless noted.
The subject of the next assay is ACHN renal. Particulars: 10 µM unless noted.
Another assay relates to CAKI-1 renal. Particulars: 10 µM unless noted.
A further assay concerns A498 renal. Particulars: 10 µM unless noted.
A further assay relates to CCRF-CEM leukemia. Particulars: 10 µM unless noted.
A further assay deals with MOLT-4 leukemia. Particulars: 10 µM.
A further assay has as its system RPMI-8226 leukemia. The conditions noted are these: 10 µM unless noted.
In the next assay the test system is OVCAR-8 ovarian. The conditions noted are these: 10 µM unless noted.
The next assay concerns OVCAR-5 ovarian. Particulars: 10 µM unless noted.
The next assay has as its system OVCAR-4 ovarian. The conditions noted are these: 10 µM unless noted.
The test system of the next assay is SK-OV-3 ovarian. The conditions noted are these: 10 µM unless noted.
The test system of another assay is OVCAR-3 ovarian. Particulars: 10 µM unless noted.
The next assay relates to HS 578T breast. Particulars: 10 µM unless noted.
The subject of another assay is NCI/ADR-RES ovarian. The conditions noted are these: 10 µM unless noted.
For another assay, the system named is T-47D breast. Particulars: 10 µM unless noted.
In a further assay the test system is BT-549 breast. The conditions noted are these: 10 µM.
A further assay concerns MDA-MB-435 melanoma. Particulars: 10 µM unless noted.
The next assay concerns SW-620 colon. The conditions noted are these: 10 µM unless noted.
Another assay relates to HCT-116 colon. Particulars: 10 µM unless noted.
The next assay relates to KM12 colon. Particulars: 10 µM unless noted.
The next assay concerns NCI-H226 lung. Particulars: 10 µM unless noted.
The subject of a further assay is NCI-H522 lung. Particulars: 10 µM unless noted.
The subject of a further assay is MALME-3M melanoma. Particulars: 10 µM unless noted.
The next assay relates to SK-MEL-5 melanoma. The conditions noted are these: 10 µM unless noted.
A further assay relates to UO-31 renal. Particulars: 10 µM unless noted.

Each structure is given as a SMILES string. Values joined by “and” are separate entries in the source; they are usually repeats but may differ in a detail not shown here. Equal entries are not always repeated. The panel holds about 83,000 compounds, 20% with a hit somewhere; the sample as a whole holds those more often.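 Plates (96-well) were seeded with cells, treated with compound at one concentration, and incubated for 48 hours before percent growth was determined.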 Active and inactive are the calls of the source. How the source made its calls: active means growth percent below 10; inactive means the rest.

As for `CC12CC3OC(=O)C1COC14OC5(C2C1=O)C(O)(CCC1C4CC2OC24CC=CC(=O)C14C)C(=O)OC35C` (stereo unspecified), the growth in the assay with UACC-62 melanoma is -79.6% [100 µM] (active) and -94.2% [100 µM] (active); in the assay with TK-10 renal, 4.16% [100 µM] (active) and -100% [100 µM] (active); in the assay with MCF7 breast, -49.7% [100 µM] (active) and -85% [100 µM] (active).
Consider `C/C=C1\CN2CCC34c5ccccc5N(C)C35OCC4(C(=O)OC)C1CC25` (stereo unspecified), for which the growth with UACC-62 melanoma was 82.9% [100 µM] (inactive) and -86% [100 µM] (active); in the assay on TK-10 renal it was 80.6% [100 µM] (inactive) and 13.9% [100 µM] (inactive); in the assay with MCF7 breast it was 77% [100 µM] (inactive) and -100% [100 µM] (active).
Consider `O=C1CC23OC(C(O)c4ccccc4N12)C1C(c2ccccc2)=NOC13` (stereo unspecified), for which, in the assay on HL-60(TB) leukemia, the growth was 8.01% (active).
Consider `N#CCN1C(=O)C(CCC(N)=O)N=C(c2ccc(O)cc2)c2cc(Cl)ccc21` (stereo unspecified), for which the growth with UACC-62 melanoma is 91.5% [30 µM] (inactive); in the assay on TK-10 renal, 98.2% [30 µM] (inactive); with MCF7 breast, 93.4% [30 µM] (inactive).
For the compound `CCCCCCCCCCSC(=N)N` (tested in a mixture with another compound), in the assay on HL-60(TB) leukemia, the growth is 62.8% (inactive).
Same read-out and setting: in the case of `CC/C=C\C/C=C\C[C@H](O)C/C=C1/C(=O)C=C[C@@H]1C/C=C\CCCC(=O)O` it was 32.6% (inactive); in that of `COc1nc2c(c(=O)n1C)N=C1c3ccccc3C(=O)C1C(c1ccccc1)N2` (stereo unspecified), 112% (inactive).
Consider `N#CCN1C(=O)C(Cc2ccccc2)N=C(c2cccc(O)c2)c2ccc(Cl)cc21` (stereo unspecified), for which the growth was 103% [30 µM] (inactive) in the assay on UACC-62 melanoma, 102% [30 µM] (inactive) with TK-10 renal and 100% [30 µM] (inactive) in the assay with MCF7 breast.
Take `CCOC(=O)C1C(c2ccccc2)C2(C#N)C(=N)OC1(C)C2(C#N)C#N` (stereo unspecified): the growth is -70.2% [100 µM] (active) and -92.1% [100 µM] (active) in the assay on UACC-62 melanoma; -32.2% [100 µM] (active) and -95.8% [100 µM] (active) in the assay on TK-10 renal; -22.3% [100 µM] (active) and -82.1% [100 µM] (active) in the assay on MCF7 breast.
As for `CCOC(=O)C1(c2ccccc2)CCN(CC(=O)c2ccc(NC(C)=O)cc2)CC1`, the growth is 99.9% (inactive) in the assay with HOP-62 NSCLC; 112% (inactive) in the assay on NCI-H460 lung; 66.5% (inactive) in the assay on HOP-92 NSCLC; 95% (inactive) in the assay with A549/ATCC NSCLC; 110% (inactive) in the assay on 786-0 renal; 103% (inactive) in the assay on COLO 205 colon. For the same compound, the growth in the assay on DU-145 prostate was 123% (inactive); in the assay on K-562 leukemia, 122% (inactive); with MDA-MB-231 breast, 102% (inactive); with RXF 393 renal it was 124% (inactive); in the assay with SF-268 CNS, 116% (inactive); in the assay on SF-295 CNS, 110% (inactive). Further, the growth in the assay on SF-539 CNS was 113% (inactive); with UACC-257 melanoma, 104% (inactive); in the assay on M14 melanoma, 93.6% (inactive); in the assay on HCT-15 colon, 108% (inactive); in the assay on HT29 colon it was 103% (inactive); with SNB-75 CNS, 114% (inactive). Moreover, the growth with SNB-19 CNS was 102% (inactive); in the assay on U251 CNS it was 99.2% (inactive); in the assay on PC-3 prostate, 86.8% (inactive); in the assay on UACC-62 melanoma, 94% (inactive); with LOX IMVI melanoma, 88.8% (inactive); in the assay with SK-MEL-28 melanoma, 124% (inactive). The growth was 89.2% (inactive) in the assay with SK-MEL-2 melanoma; 102% (inactive) in the assay with EKVX NSCLC; 93.2% (inactive) with SN12C renal; 96.4% (inactive) in the assay with TK-10 renal; 96% (inactive) with ACHN renal; 95.4% (inactive) in the assay with CAKI-1 renal. Also, the growth in the assay on A498 renal was 94.5% (inactive); in the assay with HL-60(TB) leukemia, 111% (inactive); with CCRF-CEM leukemia, 99.3% (inactive); in the assay with MOLT-4 leukemia, 102% (inactive); with RPMI-8226 leukemia, 88.3% (inactive); in the assay with OVCAR-8 ovarian, 110% (inactive). Further, the growth was 100% (inactive) in the assay with OVCAR-5 ovarian; 122% (inactive) in the assay on OVCAR-4 ovarian; 101% (inactive) with SK-OV-3 ovarian; 128% (inactive) in the assay on OVCAR-3 ovarian; 113% (inactive) with HS 578T breast; 107% (inactive) in the assay with NCI/ADR-RES ovarian. The growth is 88.2% (inactive) with T-47D breast; 97% (inactive) in the assay on BT-549 breast; 106% (inactive) in the assay on MDA-MB-435 melanoma; 104% (inactive) with SW-620 colon; 107% (inactive) in the assay on MCF7 breast; 97.7% (inactive) with HCT-116 colon. Further, the growth with KM12 colon is 112% (inactive).
As for `Cc1cc(Nc2nc(-c3cccnc3)nc3ccccc23)n[nH]1`, the growth in the assay with HL-60(TB) leukemia is 53.4% (inactive).
As for `O=C1C(Cc2ccccc2)N=C(c2cccc(O)c2)c2ccc(Cl)cc2N1CC1CC1` (stereo unspecified), the growth in the assay on UACC-62 melanoma is 94.1% [30 µM] (inactive); in the assay on TK-10 renal it was 105% [30 µM] (inactive); in the assay with MCF7 breast, 76.3% [30 µM] (inactive).
As to `CN1CCN(c2ccc(NC(=O)c3cncnc3Nc3ccc4c(ccn4Cc4cccc(F)c4)c3)cc2)CC1`, the growth with HL-60(TB) leukemia is -54.3% (active).
As to `O=C1NC(=O)C(CCC(=O)c2cccc3ccccc23)C(=O)N1`, the growth was 77.1% [100 µM] (inactive) and 44.6% [100 µM] (inactive) with UACC-62 melanoma; 91% [100 µM] (inactive) and 51.9% [100 µM] (inactive) in the assay on MCF7 breast.
Regarding `O=C1C(Br)=C(c2ccccc2)C(=O)C(Br)=C1c1ccccc1`, the growth in the assay with HL-60(TB) leukemia is 78.6% (inactive).
`NC(=O)OCC(CO)(c1ccccc1)c1ccccc1`: the growth in the assay on NCI-H226 lung was 96.2% (inactive); in the assay with HOP-62 NSCLC, 94.9% (inactive); with NCI-H460 lung it was 107% (inactive); in the assay on HOP-92 NSCLC, 92.9% (inactive); in the assay with NCI-H522 lung, 98.8% (inactive); in the assay with A549/ATCC NSCLC it was 103% (inactive). Besides, the growth was 96.7% (inactive) in the assay on 786-0 renal; 105% (inactive) with COLO 205 colon; 104% (inactive) in the assay on DU-145 prostate; 108% (inactive) in the assay with K-562 leukemia; 84.6% (inactive) in the assay on MALME-3M melanoma; 114% (inactive) with MDA-MB-231 breast. Further, the growth with RXF 393 renal is 99.6% (inactive); with SF-268 CNS, 101% (inactive); in the assay with SF-295 CNS it was 93.5% (inactive); in the assay on SF-539 CNS it was 96.8% (inactive); with UACC-257 melanoma, 105% (inactive); in the assay with M14 melanoma, 99.5% (inactive). The growth is 97.9% (inactive) in the assay with HT29 colon; 89.2% (inactive) in the assay with SNB-75 CNS; 108% (inactive) in the assay on SNB-19 CNS; 93.2% (inactive) in the assay on PC-3 prostate; 96.4% (inactive) in the assay with SK-MEL-5 melanoma; 115% (inactive) in the assay on UACC-62 melanoma. Also, the growth in the assay with LOX IMVI melanoma is 98.7% (inactive); in the assay with SK-MEL-28 melanoma, 112% (inactive); in the assay on SK-MEL-2 melanoma it was 110% (inactive); in the assay on SN12C renal it was 98.4% (inactive); in the assay with UO-31 renal it was 80.1% (inactive); in the assay with TK-10 renal, 97.7% (inactive).

Source of the values: PubChem BioAssay (NCI).
